Drawing on PubChem BioAssay AID504326 (The Scripps Research Institute Molecular Screening Center, 2011), this text covers activation for 20 compounds.

The campaign covered roughly 340,000 compounds. About 990 (0.29%) were called active. No stated cut-off is given here; in the data, active means activation above about 18%; inactive means the rest. The full list was thinned out, with actives kept by preference.

The target in the assay is Mu-type opioid receptor (Homo sapiens) + Delta-type opioid receptor (Homo sapiens) (UniProt P35372+P41143). The assay is described as follows: agonists of OPRM1-OPRD1 heterodimerization, primary screen, cell-based, luminescence (AID 504326).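 Further: 0% = vehicle-treated cells and 100% = reference agonist.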 Conditions: cells, at 9.3 µM, hits give high values.
Chain of Mu-type opioid receptor (Homo sapiens) + Delta-type opioid receptor (Homo sapiens) (P35372 whole entry, looked up): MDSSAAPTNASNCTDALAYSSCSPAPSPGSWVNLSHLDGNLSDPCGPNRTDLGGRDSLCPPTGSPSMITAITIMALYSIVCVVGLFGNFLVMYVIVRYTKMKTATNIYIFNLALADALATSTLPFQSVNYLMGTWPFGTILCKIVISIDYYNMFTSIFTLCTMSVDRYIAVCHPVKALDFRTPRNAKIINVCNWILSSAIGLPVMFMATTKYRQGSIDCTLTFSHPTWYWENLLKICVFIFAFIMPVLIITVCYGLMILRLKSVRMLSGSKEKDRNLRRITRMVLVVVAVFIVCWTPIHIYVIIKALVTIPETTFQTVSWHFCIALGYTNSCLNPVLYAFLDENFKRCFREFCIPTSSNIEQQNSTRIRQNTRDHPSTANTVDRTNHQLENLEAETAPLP
Chain of Mu-type opioid receptor (Homo sapiens) + Delta-type opioid receptor (Homo sapiens) (P41143 whole entry, looked up): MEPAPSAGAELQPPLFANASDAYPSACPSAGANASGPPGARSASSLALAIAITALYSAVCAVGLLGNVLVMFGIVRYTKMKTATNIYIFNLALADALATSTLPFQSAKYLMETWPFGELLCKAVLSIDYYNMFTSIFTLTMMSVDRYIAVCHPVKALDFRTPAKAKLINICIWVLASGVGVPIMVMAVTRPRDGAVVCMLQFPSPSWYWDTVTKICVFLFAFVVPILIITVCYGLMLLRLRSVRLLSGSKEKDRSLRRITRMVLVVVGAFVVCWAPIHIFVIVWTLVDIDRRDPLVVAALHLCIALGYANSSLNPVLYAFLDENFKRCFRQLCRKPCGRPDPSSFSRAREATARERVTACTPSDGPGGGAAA
Turning to `C[C@]12CC[C@H](O)C[C@H]1CC[C@@H]1C2CC[C@]2(C)[C@@H](C3=CC(=O)OC3)[C@@H](O)C[C@]12O` (stereo not given in full), the activation is 62.4% (active). `CCOC(=O)C1(c2ccccc2)CCN(CC(O)c2ccc(NC(C)=O)cc2)CC1` (stereo not given): the activation is 3.27% (inactive). Then `c1cc2c(cc1C1OCC3C(c4ccc5c(c4)OCO5)OCC13)OCO2` (stereo not given), with 1.03% (inactive).

As for `C[C@]12CCC3C(CC[C@H]4C[C@@H](O)CC[C@]34C)C1CC[C@@H]2O` (stereo not given in full), the activation was -1.31% (inactive). The figure for `C[C@]12CCC3C(CC[C@H]4C[C@@H](O)CC[C@]34C)C1C[C@@H](O)[C@H]2O` (stereo not given in full) is -2.9% (inactive); for `COC1C(O)C(C)OC(OC2CCC3(C=O)C(CCC4C3CCC3(C)C(C5=CC(=O)OC5)CCC43O)C2)C1O` (stereo not given) it is 82.9% (active). Turning to `NC(=O)Cn1cc(C(=O)c2ccccc2F)c2ccccc21`, the activation was -3.05% (inactive). For `CCOC(=O)C1(CCc2ccccc2)CCN(Cc2ccco2)CC1`, the activation is 23.8% (active).

For the compound `COc1cc2nc(N3CCN(C(=O)[C@@H]4CCCO4)CC3)nc(N)c2cc1OC`, the activation is -0.16% (inactive). Then `O=C1NC(=O)C(CCOc2ccccc2)(CCc2ccccc2)C(=O)N1`, with -1.87% (inactive). For the compound `CCCCC(=O)N/N=C/c1c(O)n(CC)c(=S)n(CC)c1=O`, the activation is 0.54% (inactive). Consider `CC(=O)OC1C2(CC3N4C(=O)C5(CO)SSC4(CC31O)C(=O)N5C)OC(C)C(C)(C)C2=O` (stereo not given), for which the activation is -23.2% (inactive).

As to `CCOC(=O)C1(Cc2ccc(Cl)cc2)CCN(C(C)CCn2cccn2)CC1` (stereo not given), the activation was 0.28% (inactive). For the compound `COc1ccc(C2NCc3ccc4c(c3-n3cccc32)OCO4)cc1OC` (stereo not given), the activation was -3.63% (inactive). For `Cn1c(O)c(C=NCCCC(=O)O)c(=O)n(C)c1=O`, the activation is -1.29% (inactive). `CCOP(=O)(OCC)C(NC(=O)NC)C(N)=O` (stereo not given): the activation is -3.11% (inactive). Regarding `CCC1(C)CC(CCNCc2ccc(N(C)C)cc2)(c2ccc(F)cc2)CCO1` (stereo not given), the activation was 125% (active). In the case of `COC(=O)C1=C(c2c(C)noc2C)C[C@@H]2CC[C@H]1N2C(=O)NCc1ccc2c(c1)OCO2`, the activation was -2.32% (inactive).

Regarding `c1ccc2sc(C3CCCNC3)nc2c1` (stereo not given), the activation was -2.28% (inactive). Then `CC1(C)C(c2ccccc2)=NC(c2cccnc2)=[N+]1[O-]`, with -4.09% (inactive).
